# Laboratory results reported in PubChem BioAssay AID1745853 (National Center for Advancing Translational Sciences (NCATS), 2022).
# Where “and” joins values, the source holds several entries; their conditions need not be identical. Equal values may be shown once. The campaign covered roughly 25,000 compounds. About 970 (3.9%) were called active. Not shown: some 8% with an inconclusive outcome. No rule for the calls is given here. The list comes from a sample in which actives are over-represented; it also holds similar structures and randomly drawn compounds. A structure can be active in one record and inactive in another.
# What was measured:
# Assay in all cases: Primary Screen for Target Class Profiling of Small Molecule Inhibitors of Methyltransferases
# [1] = biological target: Catechol O-methyltransferase (Homo sapiens) (UniProt P21964); settings: purified enzyme, MTase-Glo SAH luminescence; activity change, negative = inhibition: at 40 µM, stronger effect = lower value; outcome: 40 uM
# Chain of Catechol O-methyltransferase (Homo sapiens) (P21964 whole entry, looked up): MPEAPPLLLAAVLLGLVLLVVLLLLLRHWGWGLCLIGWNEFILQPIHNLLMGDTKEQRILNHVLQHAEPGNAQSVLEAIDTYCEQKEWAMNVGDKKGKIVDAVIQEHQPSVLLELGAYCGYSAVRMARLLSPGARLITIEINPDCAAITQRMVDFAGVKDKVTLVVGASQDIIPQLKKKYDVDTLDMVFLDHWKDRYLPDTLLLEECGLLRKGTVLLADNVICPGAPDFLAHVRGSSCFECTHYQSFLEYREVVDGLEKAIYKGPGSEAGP
# How it was run: (§1)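 Each enzyme was assayed with SAM and its substrate. SAH formation detected by MTase-Glo luminescence; single-point 40 uM screen[…].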
# [2] = biological target: Glycine N-methyltransferase (Homo sapiens) (UniProt Q14749); settings: purified enzyme, MTase-Glo SAH luminescence; measured here: GNMT inhibition; at 40 µM; stronger effect = lower value
# Chain of Glycine N-methyltransferase (Homo sapiens) (Q14749 whole entry, looked up): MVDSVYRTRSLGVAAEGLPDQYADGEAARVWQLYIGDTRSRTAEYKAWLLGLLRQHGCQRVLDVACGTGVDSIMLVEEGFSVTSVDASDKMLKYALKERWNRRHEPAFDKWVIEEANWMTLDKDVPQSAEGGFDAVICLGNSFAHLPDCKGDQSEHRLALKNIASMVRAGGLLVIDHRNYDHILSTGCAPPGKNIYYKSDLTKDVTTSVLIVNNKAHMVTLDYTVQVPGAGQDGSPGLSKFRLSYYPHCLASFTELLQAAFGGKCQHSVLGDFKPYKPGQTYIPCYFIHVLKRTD
# How it was run: as §1
# [3] = biological target: Guanidinoacetate N-methyltransferase (Homo sapiens) (UniProt Q14353); settings: purified enzyme, MTase-Glo SAH luminescence; measured here: GAMT inhibition; at 40 µM; stronger effect = lower value
# How it was run: as §1
# [4] = biological target: Histamine N-methyltransferase (Homo sapiens) (UniProt P50135); settings: purified enzyme, MTase-Glo SAH luminescence; measured here: HNMT inhibition; at 40 µM; stronger effect = lower value
# Chain of Histamine N-methyltransferase (Homo sapiens) (P50135 whole entry, looked up): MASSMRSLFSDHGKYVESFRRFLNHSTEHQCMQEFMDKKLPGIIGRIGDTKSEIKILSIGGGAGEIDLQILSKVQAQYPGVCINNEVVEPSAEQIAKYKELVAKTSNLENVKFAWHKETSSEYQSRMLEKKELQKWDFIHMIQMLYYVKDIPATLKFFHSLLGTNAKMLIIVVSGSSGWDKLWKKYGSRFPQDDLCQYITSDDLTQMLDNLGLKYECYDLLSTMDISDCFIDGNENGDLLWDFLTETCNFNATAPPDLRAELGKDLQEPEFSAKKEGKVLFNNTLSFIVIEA
# How it was run: as §1
# [5] = biological target: Nicotinamide N-methyltransferase (Homo sapiens) (UniProt P40261); settings: purified enzyme, MTase-Glo SAH luminescence; measured here: NNMT inhibition; at 40 µM; stronger effect = lower value
# Chain of Nicotinamide N-methyltransferase (Homo sapiens) (P40261 whole entry, looked up): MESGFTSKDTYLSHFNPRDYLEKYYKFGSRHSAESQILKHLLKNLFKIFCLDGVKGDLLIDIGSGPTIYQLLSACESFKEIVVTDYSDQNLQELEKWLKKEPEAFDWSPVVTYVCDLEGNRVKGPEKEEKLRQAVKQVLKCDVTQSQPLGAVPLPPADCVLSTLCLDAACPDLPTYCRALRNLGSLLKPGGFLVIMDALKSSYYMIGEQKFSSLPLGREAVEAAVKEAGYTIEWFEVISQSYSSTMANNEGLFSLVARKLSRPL
# How it was run: as §1
# [6] = biological target: Phenylethanolamine N-methyltransferase (Homo sapiens) (UniProt P11086); settings: purified enzyme, MTase-Glo SAH luminescence; measured here: PNMT inhibition; at 40 µM; stronger effect = lower value
# Chain of Phenylethanolamine N-methyltransferase (Homo sapiens) (P11086 whole entry, looked up): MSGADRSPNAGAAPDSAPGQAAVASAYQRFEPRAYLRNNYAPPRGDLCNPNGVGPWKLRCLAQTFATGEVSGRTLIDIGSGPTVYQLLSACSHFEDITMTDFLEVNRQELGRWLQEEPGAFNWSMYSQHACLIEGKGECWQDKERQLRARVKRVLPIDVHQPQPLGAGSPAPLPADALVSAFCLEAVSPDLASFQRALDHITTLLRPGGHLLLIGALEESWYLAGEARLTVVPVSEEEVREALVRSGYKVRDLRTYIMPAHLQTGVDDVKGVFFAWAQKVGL
# How it was run: as §1
# % is scaled to controls: 0 for no effect and ±100 for the full control effect.
Compound,"activity change, negative = inhibition [1]","activity change, negative = inhibition [2]","activity change, negative = inhibition [3]","activity change, negative = inhibition [4]","activity change, negative = inhibition [5]","activity change, negative = inhibition [6]"
COc1cc(C)c(C(=O)Oc2cc(C)c(C(=O)Oc3cc(C)c(C(=O)NC(C)C(=O)O)c(O)c3)c(O[C@@H]3O[C@H](CO)[C@@H](O)[C@H](O)[C@H]3OC(C)=O)c2)c(OC)c1 (stereo not given in full),-0.843% (inactive),-0.029%,0.21%,6.89%,-10.4%,-0.399%
COCCn1c2c(c(=O)n1-c1ccccc1)CCN(Cc1cccc(C#N)c1)C2,-2.46% (inactive),-6.45%,-6.81%,-9.66%,-7.68%,-4.57%
CCNc1ccnc(N2C[C@H]3CN(C(=O)N(C)C)C[C@@]3(C(=O)O)C2)n1,1.84% (inactive),0.021%,1.18%,0.65%,1.12%,-1%
CC(=O)N(C1CCOCC1)C1CCN(S(=O)(=O)c2ccc3c(c2)OCCO3)CC1,14.5% (inactive),6.17%,0%,15.9%,5.83%,10%
CN1C(=O)c2cc(C(=O)NCCc3cccs3)nn2CC1(C)C(=O)NCc1ccc(F)cc1 (stereo not given),1.71% (inactive),3.48%,0%,-2.18%,9.12%,3.02%
CCc1ccc(S(=O)(=O)c2nnn3c2nc(N2CCCCC2)c2ccccc23)cc1,3.62% (inactive),0.777%,0%,6.93%,-3.24%,-1.25%
Cc1cc2c(cc1S(=O)(=O)NCc1ccc3c(c1)OCO3)n(C)c(=O)n2C,13.6% (inactive),12.8%,1.49%,9.41%,2.71%,6.83%
Cc1cccc(CSc2nnc3n(CC(C)C)c(=O)c4ccccc4n23)c1,2.1% (inactive),-7.23%,0.416%,3.69%,-10.9%,4.42%
CCNC(=O)C#Cc1ccc2c(C(=Nc3ccc(CN(C)C)cc3)c3ccccc3)c(O)[nH]c2c1,-18.4% (active),-35.9%,-5.11%,-64.7%,-34.2%,-13.1%
Cc1cc2c(F)c(Oc3ncnn4cc(OCC(C)O)c(C)c34)ccc2[nH]1 (stereo not given),3.68% (inactive),3.84%,9.85%,8.7%,-17.3%,-3.09%
COc1c2c(c(C)c3c1C(=O)OC3)OC1(C)CC(O)C34OC(O)(CCC3(C)C1C2)OC4(C)C (stereo not given),-2.85% (inactive),-1.14%,-7.45%,-0.188%,-20.3%,-0.001%
COC[C@H]1NC(=O)CC[C@H]1C(=O)N1CCN(c2cccc(C)c2)CC1,-9.6% (inactive),-5.9%,-7.51%,-3.65%,-13.6%,-21.5%
C/C=C\NC(=O)C1NC(=O)C(CC(N)=O)NC(=O)C(NC(=O)C(=O)C(C)CC)Cc2ccc(O)c(c2)-c2cccc3c2NC(=O)C3(O)C1O (stereo not given),-7.46% (inactive),-2.05%,-15.1%,-0.643%,-26.2%,-2.58%
COc1cc(O)c(C(=O)CCc2ccc(O)cc2)c(O[C@@H]2O[C@H](CO)[C@@H](O)[C@H](O)[C@H]2O)c1,-58.4% (active),-3.53%,-12.8%,2.69%,-20.7%,-1.39%
Cc1cnc(-c2ccncc2)n1CCN,-5.2% (inactive),-4.08%,-7.5%,-1.23%,-6.93%,-8.39%
Cn1c(=O)c2ccc(C(=O)NC3CCCCC3)cc2n2c(SCc3cccc(Cl)c3)nnc12,2.97% (inactive),2.72%,0.691%,2.66%,1.84%,5.9%
Cc1cccc(CCNC(=O)c2cc3n(n2)CC(C)(C(=O)NCc2ccccc2)N(C)C3=O)c1 (stereo not given),0.858% (inactive),3.01%,0.251%,3.89%,3.49%,1.3%
CCCN1C(=O)c2cc(C(=O)N3CCC(C)CC3)nn2CC1(C)C(=O)NC1CCCC1 (stereo not given),-0.787% (inactive),-3.38%,3.26%,4.03%,-4.98%,-1.07%
O=C1Nc2ccc(O)cc2O[C@H]1O[C@@H]1O[C@H](CO)[C@@H](O)[C@H](O)[C@H]1O,2.34% (inactive),1.1%,7.9%,2.99%,-5.97%,2.07%
COc1c(C)c(OCC=C(C)C)cc2c1C(=O)NC2=O,2.98% (inactive),1.17%,8.39%,6.71%,-18%,-15.7%
CC[C@@H](c1ccc(F)c(F)c1)n1c(C(=O)OC)c(-c2ccno2)[nH]c1=S,6.91% (inactive),1.62%,4.04%,10.6%,-18.4%,-1.86%
CC1(C=O)CC[C@]2(C(=O)O[C@@H]3O[C@H](CO)[C@@H](O)[C@H](O)[C@H]3O)CC[C@]3(C)C(=CCC4[C@@]5(C)C[C@H](O)[C@H](O[C@@H]6OC[C@@H](O)[C@H](O)[C@H]6O)[C@@](C)(CO)C5CC[C@]43C)C2C1 (stereo not given in full),-12.2% (inactive),-0.721%,-3.55%,-5.71%,-15.1%,2.58%
CN(C)c1cc2c(Nc3ccc4c(cnn4Cc4ccccc4)c3)ncnc2cn1,-13.2% (active) and -7.52% (inactive),-7.53% and -14.5%,10.1% and 6.13%,1.63% and -3.02%,-17% and -13.5%,-62.6% and -40%
O=C(NCc1cc2n(n1)CCCN(C1CCCCC1)C2)c1cccc(F)c1,-1.85% (inactive),-1.07%,-0.04%,-13%,-2.3%,3.54%
CC1(C(=O)NC2CCCCC2)Cn2c(ccc2-c2ccccc2)C(=O)N1CCC1=CCCCC1 (stereo not given),6.36% (inactive),9.19%,0.753%,8.84%,8.48%,6.08%
